Screening data from PubChem BioAssay.
A selection: hits, their analogues and other compounds. The true share with any hit is near 4.6%.
hgDAF12 agonist: H. glycines DAF-12 receptor agonists, primary screen, cell-based, luminescence, HEK293, GAL4 fusion, UAS-luciferase; hit rate 1.8% among 370,000; activation, % at 6.8 µM; Nuclear hormone receptor DAF-12 (Heterodera glycines), GAL4 fusion; HEK293 GAL4-hgDAF12 UAS-luciferase reporter, agonist luminescence; normalized to butyrate control; AID 687014, 2013;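 active means activation above a cutoff set at the mean of all screened compounds plus 3 SD, cut at about 10% in these data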;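 further: 0% = DMSO wells and 100% = sodium butyrate wells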
Wee1 stabilizer: Wee1 degradation inhibitors, primary screen, cell-based, HeLa, Wee1K328M-luciferase, luminescence; Wee1-like protein kinase (Homo sapiens), P30291; HeLa Luc-Wee1K328M stability; 100% = proteasome inhibitor MG132 effect; reporter increase, % at 5 µM; hit rate 1.2% among 220,000;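 active means activation above the mean of all tested compounds plus 3 SD, set per screening run, cut at about 8.8% in these data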;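 further: cells exposed to compound for 20 h before luminescence read; 0% = DMSO alone and 100% = MG132 at 30 µM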
Target sequence (P30291 whole entry K328M): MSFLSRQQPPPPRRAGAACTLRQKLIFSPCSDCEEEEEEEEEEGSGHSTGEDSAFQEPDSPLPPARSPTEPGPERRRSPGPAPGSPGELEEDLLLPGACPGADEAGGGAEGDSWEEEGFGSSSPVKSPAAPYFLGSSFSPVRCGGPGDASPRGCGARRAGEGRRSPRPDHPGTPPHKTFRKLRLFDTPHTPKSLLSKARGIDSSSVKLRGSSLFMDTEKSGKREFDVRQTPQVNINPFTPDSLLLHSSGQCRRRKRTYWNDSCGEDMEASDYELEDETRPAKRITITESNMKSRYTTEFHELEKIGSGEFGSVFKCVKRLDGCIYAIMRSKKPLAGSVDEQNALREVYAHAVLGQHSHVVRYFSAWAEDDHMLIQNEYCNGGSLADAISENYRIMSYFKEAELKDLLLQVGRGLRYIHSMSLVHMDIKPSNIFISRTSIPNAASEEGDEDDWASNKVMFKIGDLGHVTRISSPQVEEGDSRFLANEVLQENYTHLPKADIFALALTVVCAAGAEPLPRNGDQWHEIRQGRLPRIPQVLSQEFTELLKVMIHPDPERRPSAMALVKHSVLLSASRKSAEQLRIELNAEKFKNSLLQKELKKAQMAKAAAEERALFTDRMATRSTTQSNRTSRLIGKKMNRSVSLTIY
DAX1 inh-1: DAX1 (NR0B1) inhibitors, primary screen, cell-based, HEK293, Gal4-DAX1, luciferase luminescence; Nuclear receptor subfamily 0 group B member 1 (Homo sapiens), P51843; HEK293 Gal4-DAX1 luciferase reporter; inhibition, % at 6.75 µM; hit rate 0.99% among 340,000;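 active means inhibition above the mean over all tested compounds plus 3 SD, cut at about 4.2% in these data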;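 further: 0% = DAX1-transfected cells with DMSO and 100% = empty-vector control cells with DMSO; inhibition shows as a rise in luminescence from relieved DAX1 repression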
ssDAF12 agonist: S. stercoralis DAF-12 nuclear receptor activators, primary screen, cell-based, luminescence, HEK293, GRIP1 co-expression, lit1-tk-luc | Nuclear hormone receptor DAF-12 (Strongyloides stercoralis) | HEK293 ssDAF-12/GRIP1 lit1-tk-luc reporter; % of 3 µM dafachronic acid response | activation, % at 6.8 µM | hit rate 1% among 370,000 | AID 652126, 2013;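 active means activation above the mean over all tested compounds plus 3 SD, cut at about 0.9% in these data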;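 further: 0% = DMSO-only wells and 100% = 3 µM delta7-dafachronic acid wells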
DAX1 inh-2: DAX1 (NR0B1) inhibitors on StAR promoter, primary screen, cell-based, luminescence, SF-1 (NR5A1), full-length DAX-1 | HEK293T StAR-luciferase reporter, SF-1/DAX-1 repression relief | inhibition, % at 6.8 µM | hit rate 1.1% among 370,000;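 active means inhibition above the mean over all tested compounds plus 3 SD, cut at about 3.6% in these data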;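 further: 0% = DAX-1 cells with DMSO and 100% = cells lacking DAX-1 with DMSO; higher inhibition means more luminescence from relief of DAX-1 repression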
hcDAF12 agonist: H. contortus DAF-12 nuclear receptor activators, primary screen, cell-based, luminescence, HEK293, lit1-tk-luc reporter; AID 652067, 2013; activation, % at 6.8 µM; HEK293 hcDAF-12 lit1-tk-luc reporter; 0% DMSO, 100% Δ7-dafachronic acid; hit rate 1.4% among 370,000;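 active means activation above the mean of all tested compounds plus 3 SD, cut at about 5.5% in these data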;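 further: 100% = response to 3 µM Δ7-dafachronic acid high control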
An asterisk follows results filed as active; . = not tested or not shown.

SMILES | hgDAF12 agonist | Wee1 stabilizer | DAX1 inh-1 | ssDAF12 agonist | DAX1 inh-2 | hcDAF12 agonist
Nc1ccc(C=Cc2ccc(N)cc2)cc1 | -1 | . | . | -2 | 0 | 0
CC(C)[C@H](NC(=O)c1ccccc1Cl)C(=O)OCc1cc([N+](=O)[O-])cc2c1OCOC2 | -1 | 1 | -1 | 1.0* | 0 | -1
Nc1c(C(=O)c2ccccc2)oc2ccccc12 | 8 | 5 | 0 | 0 | 0 | 3
O=C(CSc1nccc(=O)[nH]1)Nc1ccc2c(c1)OCCO2 | 11* | 1 | 4.8* | 0 | 1 | 2
C=CCNC(=O)c1cc2sccc2n1C | 1 | 1 | 1 | -1 | 0 | 0
Cc1ccc(NC(=O)c2ccc(Cl)c(S(=O)(=O)NCc3ccco3)c2)c(O)c1 | 4 | . | 2 | 1 | 3.9* | 5
COc1cccc(/C=C/C(=O)OCC(=O)N2CCCC2)c1OC | 3 | . | 1 | -1 | 4.4* | 0
N#Cc1ccc(C(=O)OCC(=O)Nc2cccc(S(=O)(=O)NC3=NCCC3)c2)cc1 | -1 | . | 0 | -1 | 0 | 2
COc1ccc(-c2nnc(SCc3ccccc3F)o2)cc1 | 12* | 2 | 1 | 1 | 4.4* | 6.4*
CCNC(=S)Nc1ccc2c(c1)oc1ccccc12 | 8 | . | 4 | -1 | 1 | 1
c1ccc2nc(-c3ccc(N4CCOCC4)cc3)ccc2c1 | 9 | -1 | -2 | 0 | 3.8* | 6.3*
NC(=S)NN=C1CSSC1 | . | . | 0 | . | . | .
C[C@H](O)CNC(=O)c1[nH]cnc1C(=O)Nc1ccc(CNC(=O)OC(C)(C)C)cc1 | -7 | . | 0 | -2 | -1 | -1
O=C(Nc1scc(-c2ccc(F)cc2)c1C(=O)O)c1ccco1 | 4 | 1 | 0 | -1 | 2 | 1
C/C(=N/NC(=O)c1cccs1)c1ccc(NC(=O)COc2ccc(Cl)cc2)cc1 | 12* | 6 | 4.7* | 0 | 2 | 4
CC(C)(C)n1cnc2cc(NC(=O)c3ccccc3)ccc21 | 11* | . | 5.5* | 0 | 2 | 3
CCN1CCN(S(=O)(=O)c2cc(C(=O)O)ccc2Cl)CC1 | 2 | 9.6* | -1 | -1 | 0 | -1
Cc1nc(NC(=O)c2ccccc2)nc2cc3c(cc12)OCO3 | 12* | -1 | 1 | 1 | 2 | 2
CCOC(=O)N1CCC(Nc2c(-c3ccc(C)cc3)c(=O)c2=O)CC1 | -2 | 1 | -1 | 3.5* | 0 | 0
Oc1ccc2ccccc2c1C=Nn1c(-c2n[nH]c3c2CCC3)n[nH]c1=S | 6 | . | . | 0 | -1 | 0
O=C(Oc1ccccc1N1C(=O)C2CC=CCC2C1=O)c1ccc(Br)cc1 (centres undefined) | 0 | 3 | 0 | 1.2* | 1 | 1
Cc1cccc(OCC(=O)N=Nc2c(O)[nH]c3ccc([N+](=O)[O-])cc23)c1 | 2 | -3 | . | 0 | 0 | 5
Cc1csc(NC(=O)c2cc(C)oc2C)n1 | 9 | 3 | 1 | 0.9* | 1 | 0
CC(C)N(C(C)C)S(=O)(=O)c1ccc(NN)nc1 | -1 | 3 | 1 | 0 | 0 | 0
Cn1c(/C=C/c2ccc(Cl)cc2)c([N+](=O)[O-])c(=O)n(C)c1=O | 1 | . | -4 | -1 | -2 | -4
SMILES | hgDAF12 agonist | Wee1 stabilizer | DAX1 inh-1 | ssDAF12 agonist | DAX1 inh-2 | hcDAF12 agonist
COc1ccc2cc(C(=O)NCc3ccco3)c(=Nc3ccc(C(=O)O)cc3)oc2c1 | 11* | 1 | -1 | 0 | 1 | 5
CN(C)S(=O)(=O)c1ccc(C(=O)OCCCN=C2NS(=O)(=O)c3ccccc32)cc1 | 1 | -2 | 4.4* | -1 | -1 | -2
CC(=O)c1ccc(Oc2ncnc3sccc23)cc1 | 11* | 0 | 3 | -1 | 3 | 2
CN(C)c1ccc(C2N(C(=O)N3CCOCC3)CCN2S(=O)(=O)c2ccccc2)cc1 (centres undefined) | -2 | -1 | 0 | -1 | 0 | 1
CC1(N2CCCCC2)C(=O)c2ccccc2C1=O | 2 | -3 | 0 | 1.0* | 0 | 2
O=C(CSCc1ccc(Cl)cc1)Nc1ccc2c(c1)OCO2 | 1 | 3 | -2 | -1 | 0 | -1
O=C(OCC(=O)N1CCC(Cc2ccccc2)CC1)c1cc(Cl)ccc1O | 2 | . | -1 | -1 | 3.9* | 0
S=C(c1cccs1)N1CCN(c2ccccc2)CC1 | -1 | . | 5.7* | -1 | 0 | 2
COc1c(OC(C)=O)ccc(/C=C/c2ccc3cccc(OC)c3n2)c1[N+](=O)[O-] | 4 | 0 | 0 | -1 | 1 | 2
O=C(NNC(=O)c1ccc(Cl)cc1Cl)Nc1ccccc1 | 0 | 3 | -1 | 0 | 0 | -3
COCCOC(=O)C1=C(N)OC2=C(C(=O)CC(C)(C)C2)C1c1ccncc1 (centres undefined) | -1 | -3 | 5.3* | -2 | 0 | -1
CC(=O)c1sc(NC(=O)c2cc(=O)c3ccccc3o2)nc1C | 5 | -2 | 1 | 0 | 2 | 3
Cc1ccc2nc(-c3cccc(S(=O)(=O)N(C)C)c3)cn2c1 | 11* | 0 | 0 | 0 | 1 | 2
Cc1nn(-c2nc(-c3ccco3)cc(C(F)(F)F)n2)c(C)c1Br | 0 | -1 | 4.7* | -1 | 0 | -2
Nc1n[nH]c(N)c1N=Nc1ccc2c(c1)OCO2 | 9 | 7 | 4.8* | -1 | 1 | 2
COCCCN1C(=O)C(CC(=O)NCCc2ccccn2)CC(C(=O)N2CCCCCC2)=C1C (centres undefined) | 0 | . | . | -1 | 0 | 2
C=CCc1c(C)nc2c(-c3ccccc3)cnn2c1N1CCOCC1 | 10 | . | 4 | 0 | 3 | 5.6*
Cc1ccccc1CN1C(=O)CSCC1(C)C(=O)NC(C)C (centres undefined) | 7 | . | . | 0 | -1 | -1
O=C(Nc1c(C(=O)O)[nH]c2ccccc12)NC1CCCCC1 | 6 | -3 | 1 | 1.2* | -1 | 3
O=C(CN(Cc1ccco1)C(=O)c1cccc(F)c1)Nc1ccccc1C(F)(F)F | 0 | . | 1 | -1 | 3.7* | 0
